Source: PubChem BioAssay (NCATS)
Inconclusive results are not listed. A call without a number means that no potency is given here. Active and inactive are the calls of the source. Calls follow the shape of the dose curve; as a rule, active = well fitted cell-killing curve with a large enough effect; inconclusive = small, poorly fitted or top-dose-only effect, or effect the other way; inactive = no such curve, though single readings can be large or run the other way.

Test: qHTS of pediatric cancer cell lines to identify multiple opportunities for drug repurposing: Confirmatory screen for NB-EBc1 cells (AID 1347115);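 also: cells exposed to compound for 48 h before the viability read; nearly all actives have a fitted effect of over 45% in size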
Settings: NB-EBc1 neuroblastoma cells, viability (cytotoxicity); series mostly up to 45.9 µM
From the text: Drug repurposing or repositioning has been offered as a strategy for drug development in oncology programs. This approach has special potential for childhood cancers and other rare or orphan diseases, where the expected return on new drug development has been a disincentive to pharmaceuticals.
In this project we exploit the poly-pharmacology of drugs to discover new indications via phenotypic screening of a panel of 19 well-characterized cell lines derived from solid tumors seen in children and adolescents. The goal is to identify approved drugs with previously unrecognized anticancer properties that has the potential to reveal new mechanisms and biological processes involved in carcinogenesis or drug resistance. We employed a titration-based paradigm (quantitative high-throughput screening or qHTS), where all compounds were tested at multiple concentrations for their effect on cell viability. Concentration-response curves (CRCs) were derived directly from the primary screen, and both potency and efficacy values were used to identify compounds with robust bioactivity profiles. We screened the NIH Chemical Genomics Center (NCGC) Pharmaceutical Collection (NPC) and Mechanism Interrogation Plate (MIPE) small molecule collections of approved and investigational compounds against these cell lines; and measured metabolically active cells after 48 hours of compound treatment as a proxy for cell viability.
Assay Submitter: Nathalia J. Martinez, National Center for Advancing Translational Sciences, National Institutes of Health, Rockville, MD, USA; email: natalia.martinez@nih.gov
[1] Shen, M et al. Quantitative high-throughput phenotypic screening of pediatric cancer cell lines identifies multiple opportunities for drug repurposing. Oncotarget 2017 Dec 19;9(4):4758-4772. PMID 29435139.
The cells were obtained from University of North Carolina (UNC), Pediatric Preclinical Testing Program (PPT), and Coriell Institute (CI).
qHTS cell viability assay:
Cells were assayed in growth media at a density of 500-1,000 cells/well. Five microliters of cells were dispensed into 1,536-well, white, solid-bottom, TC-treated plates (Greiner Bio One) using a multidrop dispenser and incubated at 37 degrees C, 5% CO2, under a humidified atmosphere for 5 hours. Twenty-three nanoliters of compounds and controls (neutral control DMSO or positive control bortezomib at final concentration of 2.3 µM) were subsequently transferred by Kalypsys pintool. For primary screens, the MIPE collection was tested at 11-point dilutions (final concentrations range from 0.78 nM to 46 µM) and the NPC collection at 8-point dilutions (final concentrations range from 0.59 nM to 46 µM). Compounds tested in follow-up screens were assayed at 11-point dilutions. Cells were incubated for 48 hours, followed by addition of 3 µL of CellTiter-Glo (Promega). After a 15 min incubation at room temperature, samples were analyzed for luminescence intensity using a ViewLux High-throughput CCD imager equipped with clear filters.
Potency is read from the fitted curve at half-maximal effect.

Row | Compound | Potency
1 | Cn1cnc2c(F)c(Nc3ccc(Br)cc3Cl)c(C(=O)NOCCO)cc21 | inactive
2 | CC(C=CC1=C(C)CCCC1(C)C)=CC=CC(C)=CC(=O)O | inactive
3 | CCC(C)n1ncn(-c2ccc(N3CCN(c4ccc(OC[C@H]5CO[C@](Cn6cncn6)(c6ccc(Cl)cc6Cl)O5)cc4)CC3)cc2)c1=O (stereo partly specified) | inactive
4 | Cc1c(C)c2c(c(C)c1O)CCC(C)(COc1ccc(CC3SC(=O)NC3=O)cc1)O2 (stereo unspecified) | inactive
5 | NC(N)=NC(=O)c1nc(Cl)c(N)nc1N | inactive
6 | NC(=O)c1ccc(I)c([N+](=O)[O-])c1 | inactive
7 | COc1cccc2cc(-c3nc(C4CCC(C(=O)O)CC4)n4ncnc(N)c34)[nH]c12 (stereo unspecified) | inactive
8 | CCOc1ccn(-c2ccc(F)cc2)c(=O)c1C(=O)Nc1ccc(Oc2ccnc(N)c2Cl)c(F)c1 | inactive
9 | COc1cc2nccc(Oc3ccc(NC(=O)NC4CC4)c(Cl)c3)c2cc1C(N)=O | inactive
10 | CN(C)c1ccc(C2Nc3ccc4ccccc4c3C3=C2C(=O)CC(C)(C)C3)cc1Br (stereo unspecified) | 42.7 µM (active)
11 | NCCCC(N)(C(=O)O)C(F)F (stereo unspecified) | inactive
12 | CS(=O)(=O)c1ccc(C(=O)Nc2ccc(Cl)c(-c3ccccn3)c2)c(Cl)c1 | inactive
13 | Nc1nc2ccc(OC(F)(F)F)cc2s1 | inactive
14 | OC(CN1CCC(Cc2ccc(F)cc2)CC1)c1ccc(Cl)cc1 (stereo unspecified) | inactive
15 | Cc1oncc1C(=O)Nc1ccc(C(F)(F)F)cc1 | inactive
16 | Nc1nc2[nH]cc(CCc3ccc(C(=O)N[C@@H](CCC(=O)O)C(=O)O)cc3)c2c(=O)[nH]1 | inactive
17 | CCN(CC)CCCC(C)Nc1ccnc2cc(Cl)ccc12 (stereo unspecified) | inactive
18 | CCCS(=O)(=O)Nc1ccc(F)c(C(=O)c2c[nH]c3ncc(-c4ccc(Cl)cc4)cc23)c1F | inactive
19 | Cc1cn[nH]c1 | inactive
20 | COc1cc(Nc2ncc3c(n2)-c2ccc(Cl)cc2C(c2c(F)cccc2OC)=NC3)ccc1C(=O)O | 20.8 µM (active)
21 | CCC(C)(C)C(=O)O[C@H]1C[C@@H](C)C=C2C=C[C@H](C)[C@H](CC[C@@H]3C[C@@H](O)CC(=O)O3)[C@H]21 | inactive
22 | O=C(c1cc(Cc2n[nH]c(=O)c3ccccc23)ccc1F)N1CCN(C(=O)C2CC2)CC1 | inactive
23 | C[C@]1(c2nc3c(C(N)=O)cccc3[nH]2)CCCN1 | inactive
24 | Oc1cccc(-c2nc(N3CCOCC3)c3oc4ncccc4c3n2)c1 | 13.5 µM (active)
25 | COCC(=O)NCC=Cc1ccc2ncnc(Nc3ccc(Oc4ccc(C)nc4)c(C)c3)c2c1 | 30.2 µM (active)
26 | Nc1nc2c(ncn2COCCO)c(=O)[nH]1 | inactive
